# In PubChem BioAssay:
# Results filed as inconclusive are left out. Activity calls are given as the source filed them.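 Rule for the calls, unless noted: active = normalized viability below 100% at a tested concentration; inactive = the rest.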
# Experiments:
# [1] = viability loss in pontine glioma line – cell-based, SU-DIPG-XVII, MIPE5.0, CellTiter-Glo, qHTS, dose response (AID 1347060; cut-off not given, nearly all actives have AC50 up to about 26 µM;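 for AC50: cells exposed to compound for 48 hours before viability readout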); settings: CellTiter-Glo ATP luminescence
# [2] = growth inhibition of DIPG cells – cell-based, MIPE5.0 library, qHTS (AID 1347068; cut-off not given, nearly all actives have IC50 up to about 30 µM;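 for IC50: cells exposed to compound for 48 hours before viability readout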); settings: SU-DIPG-XXV viability
# [3] = JHH-DIPG-1 glioma cell viability, MIPE5.0 library, CellTiter-Glo luminescence, qHTS (AID 1347067; cut-off not given, nearly all actives have AC50 up to about 26 µM;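 note: cells exposed to compound for 48 hours before readout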); settings: JHH-DIPG-1 glioma viability, CellTiter-Glo ATP luminescence
# [4] = viability loss with induced miR-34 in A549 – imaging, A549 dox-inducible miR-34, nuclei and caspase counts, primary screen (AID 1347080;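 active = compounds whose cell count with miR-34 switched on is under 0.7 times the count with it off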); settings: A549 miR-34 inducible, Hoechst nuclei count, 48 h
# [5] = compounds altering HSF1 focus formation in cells – imaging, Selleck Cancer Library (AID 1347162; in the data active = plate-normalised HSF1 focus index below about 0.46); settings: human cells, HSF1 nuclear foci imaging, at 10 µM; SSMD: measured here: HSF1 foci SSMD mean; cell count: measured here: cell number; plate-normalised HSF1 focus index: stronger effect = lower value
# [6] = MELAS cybrid and Rieske KO viability enhancers – cell-based, MELAS cybrids, Rieske KO mouse fibroblasts, CellTiter-Glo, primary screen (AID 1508586;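 active = mean z-score across replicates of 1.96 or higher in either the MELAS or the Rieske mutant cell line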;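 note: z relative to plate mean and SD of compound and empty wells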); settings: low glucose
# [7] = drug combination growth inhibition, ovarian cancer – cell-based, oncology-focused library, rucaparib conditional, profiling panel (AID 1508598); settings: patient-derived ovarian cancer cells, CellTiter-Glo viability, 144 h, stronger effect = lower value
# [8] = P. berghei load reduction in hepatocytes – cell-based, HepG2, luciferase luminescence, HepG2 viability, primary screen (AID 624349; in the data active = parasite load remaining mostly below about 12%, no sharp cut-off; inactive = mostly above about 10%;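 note: 100% = mean of DMSO negative control wells on the same plate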); settings: P. berghei liver stage in HepG2, luciferase luminescence, concentration not given here; parasite load remaining: stronger effect = lower value; viability: measured here: HepG2 viability without parasites
# [9] = at 0.000305 µM, OCI-C5x cells, with rucaparib 10 µM, 100% = cells with rucaparib alone
# [10] = at 0.000305 µM, OCI-C5x cells, without rucaparib
# [11] = at 0.000305 µM, OCI-P5x cells, with rucaparib 20 µM, 100% = cells with rucaparib alone
# [12] = at 0.000305 µM, OCI-P5x cells, without rucaparib
# [13] = at 0.00122 µM, OCI-C5x cells, with rucaparib 10 µM, 100% = cells with rucaparib alone
# [14] = at 0.00122 µM, OCI-C5x cells, without rucaparib
# [15] = at 0.00122 µM, OCI-P5x cells, with rucaparib 20 µM, 100% = cells with rucaparib alone
# [16] = at 0.00122 µM, OCI-P5x cells, without rucaparib
# [17] = at 0.00488 µM, OCI-C5x cells, with rucaparib 10 µM, 100% = cells with rucaparib alone
# [18] = at 0.00488 µM, OCI-C5x cells, without rucaparib
# [19] = at 0.00488 µM, OCI-P5x cells, with rucaparib 20 µM, 100% = cells with rucaparib alone
# [20] = at 0.00488 µM, OCI-P5x cells, without rucaparib
# [21] = at 0.0195 µM, OCI-C5x cells, with rucaparib 10 µM, 100% = cells with rucaparib alone
# [22] = at 0.0195 µM, OCI-C5x cells, without rucaparib
# [23] = at 0.0195 µM, OCI-P5x cells, with rucaparib 20 µM, 100% = cells with rucaparib alone
# [24] = at 0.0195 µM, OCI-P5x cells, without rucaparib
# [25] = at 0.0781 µM, OCI-C5x cells, with rucaparib 10 µM, 100% = cells with rucaparib alone
# [26] = at 0.0781 µM, OCI-C5x cells, without rucaparib
# [27] = at 0.0781 µM, OCI-P5x cells, with rucaparib 20 µM, 100% = cells with rucaparib alone
# [28] = at 0.0781 µM, OCI-P5x cells, without rucaparib
# [29] = at 0.313 µM, OCI-C5x cells, with rucaparib 10 µM, 100% = cells with rucaparib alone
# [30] = at 0.313 µM, OCI-C5x cells, without rucaparib
# [31] = at 0.313 µM, OCI-P5x cells, with rucaparib 20 µM, 100% = cells with rucaparib alone
# [32] = at 0.313 µM, OCI-P5x cells, without rucaparib
# [33] = at 1.25 µM, OCI-C5x cells, with rucaparib 10 µM, 100% = cells with rucaparib alone
# [34] = at 1.25 µM, OCI-C5x cells, without rucaparib
# [35] = at 1.25 µM, OCI-P5x cells, with rucaparib 20 µM, 100% = cells with rucaparib alone
# [36] = at 1.25 µM, OCI-P5x cells, without rucaparib
# [37] = at 5 µM, OCI-C5x cells, with rucaparib 10 µM, 100% = cells with rucaparib alone
# [38] = at 5 µM, OCI-C5x cells, without rucaparib
# [39] = at 5 µM, OCI-P5x cells, with rucaparib 20 µM, 100% = cells with rucaparib alone
# [40] = at 5 µM, OCI-P5x cells, without rucaparib
compound,measurement,setting,value
CSc1ccc(C(=O)/C=C/c2cc(C)c(OC(C)(C)C(=O)O)c(C)c2)cc1,outcome,[1],inactive
same,outcome,[2],inactive
COCCOC(=O)N1CCN(S(=O)(=O)c2cc(F)c(Oc3ccc(Cl)cc3)c(F)c2)C(C(=O)NO)C1 (stereo not given),outcome,[1],inactive
same,AC50,[3],16.6 µM (active)
same,IC50,[2],20.9 µM (active)
O=C(Nc1ccnc(NC(=O)C2CC2)c1)c1c(Cl)cccc1Cl,AC50,[1],9.34 µM (active)
same,AC50,[3],2.63 µM (active)
same,IC50,[2],7.42 µM (active)
O=C(O)CCNc1cc(N2CCc3ccccc3CC2)nc(-c2cccnc2)n1,outcome,[1],inactive
same,outcome,[3],inactive
same,outcome,[2],inactive
CC#C[C@@H](CC(=O)O)c1ccc(OCc2cccc(-c3ccc(C(F)(F)F)cc3)c2)cc1,outcome,[1],inactive
same,outcome,[3],inactive
same,outcome,[2],inactive
CCn1c(N)c(C(=O)NC)c(=O)c2ccc(C#CC(C)(O)COC)nc21 (stereo not given),AC50,[1],20.9 µM (active)
same,outcome,[3],inactive
same,outcome,[2],inactive
CNc1ncc2cc(-c3cc(NC(=O)NCCC(C)(C)C)c(F)cc3C)c(C)nc2n1,outcome,[1],inactive
same,outcome,[2],inactive
COC(=O)C1=C(C)NC(c2ncc(F)cc2F)=N[C@@H]1c1ccc(F)cc1Cl,outcome,[1],inactive
same,outcome,[2],inactive
CC(C)(c1ccc(OCC(O)CO)cc1)c1ccc(OCC(O)CCl)cc1 (stereo not given),outcome,[1],inactive
same,outcome,[3],inactive
same,outcome,[2],inactive
NS(=O)(=O)c1ccc(Cc2c(-c3cccc(-c4ccccc4)c3)nn(-c3nc(C(=O)O)cs3)c2CC2CC2)cc1,AC50,[1],23.5 µM (active)
same,AC50,[3],20.9 µM (active)
same,outcome,[2],inactive
CN1C(=O)N(c2cc(Cl)cc(Cl)c2)C(=O)[C@]12CN(Cc1cc(C(=O)O)cs1)C[C@H]2c1ccc(C#N)cc1,outcome,[1],inactive
same,outcome,[2],inactive
O=C(CCNC(=O)c1ccc(OC(F)(F)F)cc1)N[C@@H]1CCCc2ccccc21,AC50,[1],20.9 µM (active)
same,AC50,[3],8.33 µM (active)
same,outcome,[2],inactive
COc1ccc(Cl)c(Nc2ncnc3cc(OCC4CCN(C)CC4)c(OC)cc23)c1,AC50,[1],3.72 µM (active)
same,AC50,[3],20.9 µM (active)
same,outcome,[2],inactive
CCS(=O)(=O)N1CCC(C(C)n2c(C)c(C(=O)NCc3c(OC)cc(C)[nH]c3=O)c3ccccc32)CC1 (stereo not given),outcome,[1],inactive
same,outcome,[3],inactive
same,outcome,[2],inactive
C[C@H]1C[C@@H](n2c(Nc3ccc(OC(F)(F)F)cc3)nc3cc(CCC(=O)O)ccc32)CC(C)(C)C1,AC50,[1],23.5 µM (active)
same,outcome,[2],inactive
C[C@@H]1CC(=O)Nc2cccc(-c3ccc4c(c3)c(-c3cnn(C)c3)nn4C)c2N1,outcome,[1],inactive
same,outcome,[2],inactive
CC[C@H](C)[C@@H]([C@@H](CC(=O)N1CCC[C@H]1[C@H](OC)[C@@H](C)C(=O)N[C@@H](Cc1ccccc1)c1nccs1)OC)N(C)C(=O)[C@@H](NC(=O)[C@H](C(C)C)N(C)C)C(C)C,outcome,[1],inactive
same,IC50,[2],0.00417 µM (active)
Cc1noc2c1-c1ccccc1C(c1ccc(Cl)cc1)=N[C@H]2CC(N)=O,outcome,[1],inactive
same,outcome,[2],inactive
N#Cc1cccnc1N1CCN(C(=O)c2cccc(Cc3n[nH]c(=O)c4ccccc34)c2)CC1,AC50,[1],0.059 µM (active)
same,outcome,[2],inactive
C[C@@H](O)[C@@H](C)Oc1nc(Nc2ccc(S(=N)(=O)C3CC3)cc2)ncc1C(F)(F)F (stereo not given in full),AC50,[1],20.9 µM (active)
same,outcome,[2],inactive
CN(C)CCN1C(=O)c2cccc3cc(NC(N)=O)cc(c23)C1=O,AC50,[1],18.6 µM (active)
same,outcome,[2],inactive
Cc1cccc(-c2nn3c(c2-c2ccnc4ccc(C(N)=O)cc24)CCC3)n1,outcome,[1],inactive
same,outcome,[3],inactive
same,fold change,"[4]; stronger effect = lower value, cell number ratio, induced over uninduced",0.932 (inactive)
same,fold change,[4]; measured here: relative caspase fold change +Dox/-Dox,0.899
same,cell count,"[4]; measured here: total cells with miR-34 induction, stronger effect = lower value",8480
same,cell count,[4]; measured here: total cells without miR-34 induction,9100
same,SSMD,[5],1.55
same,cell count,[5],6630
same,plate-normalised HSF1 focus index,[5],1.08 (inactive)
same,z-score,"[6]; MELAS cybrid survival, CellTiter-Glo 48 h, stronger effect = higher value",-0.309 (inactive)
same,z-score,"[6]; Rieske KO mouse fibroblast survival, CellTiter-Glo 72 h",1.2
same,viability,[7]; [9],110% (inactive)
same,viability,[7]; [10],130% (inactive)
same,viability,[7]; [11],102% (inactive)
same,viability,[7]; [12],110% (inactive)
same,viability,[7]; [13],110% (inactive)
same,viability,[7]; [14],133% (inactive)
same,viability,[7]; [15],102% (inactive)
same,viability,[7]; [16],108% (inactive)
same,viability,[7]; [17],110% (inactive)
same,viability,[7]; [18],128% (inactive)
same,viability,[7]; [19],99.7% (active)
same,viability,[7]; [20],112% (inactive)
same,viability,[7]; [21],113% (inactive)
same,viability,[7]; [22],136% (inactive)
same,viability,[7]; [23],105% (inactive)
same,viability,[7]; [24],110% (inactive)
same,viability,[7]; [25],109% (inactive)
same,viability,[7]; [26],127% (inactive)
same,viability,[7]; [27],110% (inactive)
same,viability,[7]; [28],116% (inactive)
same,viability,[7]; [29],114% (inactive)
same,viability,[7]; [30],137% (inactive)
same,viability,[7]; [31],113% (inactive)
same,viability,[7]; [32],114% (inactive)
same,viability,[7]; [33],111% (inactive)
same,viability,[7]; [34],135% (inactive)
same,viability,[7]; [35],112% (inactive)
same,viability,[7]; [36],118% (inactive)
same,viability,[7]; [37],131% (inactive)
same,viability,[7]; [38],157% (inactive)
same,viability,[7]; [39],127% (inactive)
same,viability,[7]; [40],125% (inactive)
CCCOc1ccc(CCc2nc3cc(-c4c(C)noc4C)ccc3n2CCN2CCOCC2)cc1,outcome,[1],inactive
same,AC50,[3],20.9 µM (active)
same,outcome,[2],inactive
CC(C)n1cnc2c(NCCCCCCNC(=O)OC(C)(C)C)nc(NCCO)nc21,parasite load remaining,[8],47.6% (inactive)
same,viability,[8],102%
same,AC50,[1],23.5 µM (active)
same,AC50,[3],18.6 µM (active)
COc1cccc(Nc2ncnn3ccc(CN4CC[C@@H](N)[C@H](O)C4)c23)c1,AC50,[1],14.8 µM (active)
same,outcome,[3],inactive
same,outcome,[2],inactive
CC[C@@]1(O)C(=O)OCc2c1cc1n(c2=O)Cc2c-1nc1ccccc1c2CCNC(C)C,AC50,[1],0.00742 µM (active)
same,outcome,[2],inactive
Cc1cc(CS(=O)(=O)c2ccccc2)cc(OCc2ccc(CN3CCC[C@@H]3CO)cc2)c1,AC50,[1],26.3 µM (active)
same,outcome,[3],inactive
same,outcome,[2],inactive
same,viability,[7]; [9],111% (inactive)
same,viability,[7]; [10],109% (inactive)
same,viability,[7]; [11],97% (active)
same,viability,[7]; [12],106% (inactive)
same,viability,[7]; [13],113% (inactive)
same,viability,[7]; [14],120% (inactive)
same,viability,[7]; [15],103% (inactive)
same,viability,[7]; [16],108% (inactive)
same,viability,[7]; [17],111% (inactive)
same,viability,[7]; [18],127% (inactive)
same,viability,[7]; [19],99.4% (active)
same,viability,[7]; [20],107% (inactive)
same,viability,[7]; [21],116% (inactive)
same,viability,[7]; [22],116% (inactive)
same,viability,[7]; [23],107% (inactive)
same,viability,[7]; [24],103% (inactive)
same,viability,[7]; [25],123% (inactive)
same,viability,[7]; [26],125% (inactive)
same,viability,[7]; [27],99.2% (active)
same,viability,[7]; [28],108% (inactive)
same,viability,[7]; [29],116% (inactive)
same,viability,[7]; [30],111% (inactive)
same,viability,[7]; [31],106% (inactive)
same,viability,[7]; [32],109% (inactive)
same,viability,[7]; [33],117% (inactive)
same,viability,[7]; [34],123% (inactive)
same,viability,[7]; [35],99.2% (active)
same,viability,[7]; [36],105% (inactive)
same,viability,[7]; [37],127% (inactive)
same,viability,[7]; [38],122% (inactive)
same,viability,[7]; [39],95.9% (active)
same,viability,[7]; [40],99.8% (active)
COc1cc2c3c(n(CCCN4CCOCC4)c(=O)c2cc1OC)-c1cc2c(cc1C3=O)OCO2,AC50,[1],0.0417 µM (active)
same,AC50,[3],8.33 µM (active)
same,outcome,[2],inactive
